Data reported in PubChem BioAssay AID1851 (National Center for Advancing Translational Sciences (NCATS), 2009).
Several values for one entry are separate records, joined by “and”; a condition that tells them apart may be missing. Equal entries are not always repeated. Hit rate of the full screen: of about 16,000 compounds, about 5,700 (36%) were called active. Roughly 24% stayed inconclusive and do not appear here. This is one part of the list. Unmarked numbers belong to inactive results. Calls come from the whole dose curve; as a rule, active = well fitted curve in the direction sought with a large enough effect; inconclusive = small, poorly fitted or top-dose-only effect, or effect the other way; inactive = no such curve, though single readings can be large or run the other way.

Molecular target: Cytochrome P450 1A2 (Homo sapiens) (UniProt P05177)
Assay: Cytochrome panel assay with activity outcomes
Conditions: recombinant CYP, pro-luciferin dealkylation, luminescence, p450-cyp1a2; series mostly up to 57.1 µM
% is set by controls: 0 for no effect and ±100 for the full control effect.

Sequence of Cytochrome P450 1A2 (Homo sapiens) (P05177 whole entry, looked up): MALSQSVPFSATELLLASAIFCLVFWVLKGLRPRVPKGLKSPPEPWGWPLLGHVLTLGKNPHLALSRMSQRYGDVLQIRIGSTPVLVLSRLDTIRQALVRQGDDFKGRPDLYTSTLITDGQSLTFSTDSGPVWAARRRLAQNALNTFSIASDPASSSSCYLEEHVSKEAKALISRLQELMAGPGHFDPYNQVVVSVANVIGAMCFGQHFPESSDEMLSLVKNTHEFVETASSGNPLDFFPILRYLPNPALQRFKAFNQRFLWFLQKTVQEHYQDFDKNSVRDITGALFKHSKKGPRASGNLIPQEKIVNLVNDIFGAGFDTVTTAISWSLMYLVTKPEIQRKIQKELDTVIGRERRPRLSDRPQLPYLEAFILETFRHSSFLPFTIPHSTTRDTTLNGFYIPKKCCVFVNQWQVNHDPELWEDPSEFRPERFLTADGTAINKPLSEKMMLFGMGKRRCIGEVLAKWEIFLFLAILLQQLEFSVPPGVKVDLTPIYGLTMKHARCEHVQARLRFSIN

SMILES	AC50	activity, negative = inhibition
Cc1ccc(S(=O)(=O)CC#CCOC(=O)c2ccc([N+](=O)[O-])cc2)cc1	6.31 µM (active)	
O=C(CSc1nc(-c2ccccc2)cs1)N1CCc2ccccc21	2.51 µM (active)	
CN(C)CCCN1c2ccccc2Sc2ccc(C(F)(F)F)cc21	1.58 µM (active) and 794 nM (active)	
O=C(NN1C(=O)c2ccccc2C1=O)C1CCCCC1	inactive	
Cc1ccc(C)c(/C(O)=C2/C(=O)C(=O)N(CCN3CCOCC3)C2c2ccco2)c1 (configuration not stated)	25.1 µM (active)	
C/C(=N\Nc1nnc(C)c(=O)[nH]1)C(=O)O	inactive	
Brc1ccc(-c2nnc(-c3ccccc3)c(N3CCSCC3)n2)cc1	1.26 µM (active)	
COc1ccc(NC(=O)c2cc(S(=O)(=O)N3CCS(=O)(=O)CC3)ccc2Cl)cc1	inactive	
COc1cc(/C=N/NC(=O)c2ccncc2)ccc1OC(=O)c1ccc([N+](=O)[O-])cc1	inactive	
c1nc(NC2CCNCC2)c2cc(-c3ccc4c(c3)OCO4)ccc2n1	12.6 µM (active)	
NNC(=O)c1nn(-c2ccc(Cl)cc2)ccc1=O	15.8 µM (active)	
CC(C)CC(C(=O)NCC1CCCO1)N(C(=O)Cn1nnc(-c2ccc(F)cc2)n1)c1ccccc1F (configuration not stated)	inactive	
COCCn1c(=O)c(-c2cccc(C#N)c2)nc2cnc(N3CCNCC3)nc21	10 µM (active)	
CCNC(=S)N1CCC(NC(=O)C2CCCCC2)CC1	inactive	
Cc1cccc(CNc2ncncc2-c2cccc(NS(C)(=O)=O)c2)c1	12.6 µM (active)	
c1ccc2c(CSCCc3ccncc3)cccc2c1	0.178 µM (active)	
C[C@@H](C[C@H](N)C(=O)O)C(=O)O		-18.7% [at 11.4 µM]
Cc1cc(O)c(C(C)C)cc1N=Cc1ccccc1O	1.58 µM (active)	
CCCCNC(=O)NS(=O)(=O)c1cnccc1Sc1ccc(Cl)cc1	inactive	
Cc1cccc(CNc2cc(-c3ccc(C(=O)N(C)C)cc3)ncn2)c1	15.8 µM (active)	
COc1ccc(-c2cc(C(F)(F)F)n3nc(C(=O)N4CCCCC4)cc3n2)cc1	15.8 µM (active)	
COCCNC(=O)C1CCN(S(=O)(=O)N2CCC3(CC2)OCCO3)CC1	inactive	
N#Cc1cccc(-c2cncnc2NCc2cccnc2)c1	5.01 µM (active)	
COCCNC(=O)c1sc2nc(-c3ccccc3)cn2c1C	2 µM (active)	
C[C@@](N)(/C=C\c1ccccc1)C(=O)O		-17.1% [at 11.4 µM]

SMILES	AC50	activity, negative = inhibition
O=C1Nc2cc(C(=O)N3CCOCC3)ccc2SC1N1CCOCC1 (configuration not stated)	inactive	
COc1ccccc1CNc1ccnc(-c2ccc3c(c2)OCO3)n1	0.631 µM (active)	
CC(=O)N[C@@H]1CONC1=O		-16.9% [at 11.4 µM]
CN(C)CC(O)COc1cccc(OCC(O)CN(C)C)c1 (configuration not stated)	inactive	
CC(C)=CCC/C(C)=C/CO/N=C1/C[C@@H](O)[C@@H](O)[C@@H]2[C@H]3C(=O)N(c4ccc(F)cc4F)C(=O)[C@@H]3CC[C@@H]12		8.54% [at 11.4 µM]
O=C(Nc1ccc2c(c1)OCCO2)c1cccc2nc3ccccc3nc12	2 µM (active)	
CCOC(=O)/C(C(N)=NCCCO)=C(/O)c1ccccc1	inactive	
CCn1c(SCC(=O)Nc2ccccc2C(=O)OC)nnc1-c1ccc(N)cc1	14.1 µM (active)	
Cc1cc2ccccn2c1C(=O)c1ccc(Cl)cc1	3.16 µM (active)	
CCOC(=O)N/N=C1/C[C@@H](O)[C@@H](O)[C@@H]2[C@@H]3C(=O)N([C@@H](C)c4ccccc4)C(=O)[C@H]3CC[C@@H]12		3.79% [at 11.4 µM]
CCCNC(=O)CSc1nc(-c2cccs2)cc(C(F)(F)F)n1	2.51 µM (active)	
CN1CCN(c2ccc([N+](=O)[O-])cc2C(=O)N2CCOCC2)CC1	inactive	
C=CC(=O)NC(NC(=O)C=C)c1ccc(Br)cc1	inactive	
CCOC(=O)c1oc2ccccc2c1NC(=O)c1ccc(S(=O)(=O)N(C)C)cc1	12.6 µM (active)	
CCCNC(=O)OC[C@@H]1O[C@H](CCO/N=C(\C)CCN2CCc3nc(-c4ccccc4)c(-c4ccccc4)cc3C2)C=C[C@@H]1Oc1ccc(OC)cc1		-4.45% [at 11.4 µM]
CC1=C(C(=O)OCc2ccccc2)C(c2cccnc2)c2c(n(C)c(=O)n(C)c2=O)N1 (configuration not stated)	inactive	
CSCCC(NC=C1C(=O)OC(C)(C)OC1=O)C(=O)O (configuration not stated)	inactive	
CN(C)S(=O)(=O)Oc1ccsc1C(=O)Nc1cccc(Cl)c1	1.41 µM (active)	
O=C(c1cc(C(F)(F)F)cc(C(F)(F)F)c1)N1CCC[C@@]2(CCN(Cc3ccccc3)C2)C1	25.1 µM (active)	
Cc1cccc(NC2=NC(=S)N(c3ccc(C(=O)O)cc3)C23CCCCC3)c1	inactive	
Cc1cccc(OC(=O)CN2C(=O)C3C4CCC(C4)C3C2=O)c1C (configuration not stated)	12.6 µM (active)	
OC(c1ccccc1)(c1ccc(F)cc1)C(c1ccccc1)N1CCOCC1 (configuration not stated)	inactive	
Cc1cc(C)nc(SCc2nnc(SCC(N)=O)n2Cc2ccco2)n1	inactive	
CN(C)c1ncc2nc(-c3ccccc3)c(=O)n(C3CC3)c2n1	2.51 µM (active)	
Cc1ccc(CNC(=O)COC(=O)c2cnccn2)cc1	10 µM (active)	

SMILES	AC50	activity, negative = inhibition
COc1ccc(-n2nc(C(=O)NCC(=O)Nc3ccccn3)c3ccccc3c2=O)cc1	inactive	
CN[C@H]1[C@@H](O[C@@H]2[C@H](O[C@@H]3[C@@H](O)[C@@H](O)[C@@H](N=C(N)N)[C@@H](O)[C@@H]3N=C(N)N)O[C@H](C)[C@@]2(O)C=O)O[C@@H](CO)[C@@H](O)[C@H]1O	inactive	
CSc1ccc(NC(=O)Nc2cc(C)ccn2)cc1	0.501 µM (active)	
COC(=O)c1ccc(C(=O)OC)c(NC(=O)CSCc2ccc(Br)cc2)c1	0.891 µM (active)	
Cc1sc(NC(=O)C2CCCCC2C(=O)O)c(C(N)=O)c1C (configuration not stated)	inactive	
Cc1nc(SCC(=O)c2cc3ccccc3oc2=O)c(C#N)c(C)c1C(=O)Nc1ccccc1	inactive	
C=C(C)C(=O)N1CC2(CC(c3cccc(NC(=O)c4ccccc4)c3)=NO2)C[C@@H]1C(N)=O (some centres not stated)	inactive	
CC(C)NC[C@@H](O)COc1ccc(COCCOC(C)C)cc1	inactive	
CC(C)OC(=O)CC12CN(C)CC(CC(=O)OC(C)C)(CN(C)C1)C2=O	inactive	
Nc1ccc(N2CCN(C(=O)c3ccco3)CC2)cc1	inactive	
Cc1nc(S(=O)(=O)N(C)c2ccccc2)c(C#N)c(C)c1Cl	15.8 µM (active)	
COc1ccc(CCC(C)NC2C3CC4CC(C3)CC2C4)cc1 (configuration not stated)	inactive	
Cc1ccc(-c2ccc(CCC(=O)O)n2CC2CCCO2)cc1 (configuration not stated)	inactive	
COc1cccc(/C(O)=C2/C(=O)C(=O)N(Cc3cccnc3)C2c2ccco2)c1 (configuration not stated)	inactive	
NS(=O)(=O)c1ccc(CCNC(=O)C2CCCN2C(=O)OCc2ccccc2)cc1 (configuration not stated)	inactive	
CC(=O)Nc1ccc(Nc2ncnc3c2cnn3-c2ccccc2)cc1	inactive	
CCOc1ccc(/C=C/C(=O)Nc2ccc(OC)cc2[N+](=O)[O-])cc1	inactive	
COC(=O)C1C(O)=C(C=NCc2ccccc2)C(=O)CC1(C)C (configuration not stated)	inactive	
COC(=O)CSc1ccc(C#N)c(SCC(=O)OC)c1	25.1 µM (active)	
Cc1cc(=O)[nH]c2c1c(C)nn2C1CCOC(C)(C)C1 (configuration not stated)	inactive	
CCS(=O)(=O)N1CCC(C(=O)NCCCN2CCCC2)CC1	inactive	
COc1ccc(N2CCN(C(=S)Nc3cc(C)ccc3C)CC2)cc1	inactive	
NCCNC(=S)S		-13.2% [at 2.29 µM]
O=S(=O)(c1ccccc1)N1CCC2(CC1)CN(c1ncccn1)C2	inactive	
CCNc1ncc2nc(-c3ccccc3)c(=O)n(CCOC)c2n1	3.16 µM (active)	

SMILES	AC50	activity, negative = inhibition
CC(=O)Nc1ccc(-c2nnc(SCC(=O)c3ccc4c(c3)Cc3ccccc3-4)n2C)cc1	11.2 µM (active)	
CN(Cc1ccco1)c1ccnc(-c2ccccc2C(F)(F)F)n1	2.51 µM (active)	
COC(=O)C1CSC(C(=O)OC)N1C(=O)Nc1c(C)cccc1C (configuration not stated)	inactive	
CC1(C)OC(C(N)=O)C(C(N)=O)O1 (configuration not stated)	inactive	
CCCNC(=O)OC[C@@H]1O[C@H](c2ccccc2)C=C[C@@H]1Oc1ccc(OC)cc1		-7.29% [at 11.4 µM]
O=C(NNS(=O)(=O)c1ccc(Cl)cc1)C1CCN(Cc2ccccc2)CC1	inactive	
CC(C)CN1CCC2(CC1)CCN(C(=O)c1csnn1)CC2	inactive	
CCCNC(=O)OC[C@@H]1O[C@H](CCO/N=C\C[C@H]2C=C[C@H](OC(C)=O)[C@@H](COC(C)=O)O2)C=C[C@@H]1Oc1ccc(OC)cc1		-4.67% [at 11.4 µM]
CN(C)Cc1ccccc1-c1nc(N(C)Cc2ccco2)c2ccccc2n1	0.794 µM (active)	
CN(C)S(=O)(=O)Oc1ccsc1C(=O)Nc1ccc(Cl)cc1	0.891 µM (active)	
COC(=O)N1CCC2(CC1)CN(c1cccc(-c3ccccc3)c1)C2	inactive	
Cc1cc2sc(C)[n+](CCCOS(=O)(=O)O)c2cc1C		-10.3% [at 11.4 µM]
COC(=O)C1(Cc2ccccc2)C2c3cc(C(=O)N4CCCC4)n(Cc4ccc(OC(F)(F)F)cc4)c3CC2CN1C(=O)c1ccccc1 (configuration not stated)	inactive	
COc1ccc2nc(SCC(=O)Nc3ccc4c(c3)OCCO4)[nH]c2c1	5.62 µM (active)	
Cc1ccccc1NC(=O)OCc1cn(-c2ccc(Cl)cc2)nn1	0.447 µM (active)	
COC(=O)c1cc(NC(=O)N2c3ccccc3Sc3ccccc32)cc(C(=O)OC)c1	3.16 µM (active)	
CC(C)C[C@H](NC(=O)[C@@H]1O[C@H]1C(=O)O)C(=O)NCCCCN=C(N)N	inactive	
FC(F)(F)c1nnc2c(Sc3ccccc3)nc3ccc(Cl)cc3n12	0.708 µM (active)	
CN(C)c1ncnc2ccc(-c3ccccc3C(F)(F)F)cc12	0.631 µM (active)	
COc1ccccc1-c1c(C)oc2c(CN3CCN(CCO)CC3)c(O)ccc2c1=O	inactive	
NC(=O)CNCCC(c1ccccc1)c1ccccc1	inactive	
O=C(NCCc1ccccc1)C(=O)NN=C1CCCC1	12.6 µM (active)	
